Only some compounds are listed: those with a hit (about 5.7% of all), similar ones and a draw of the others.
ClpP mod: qHTS Assay for Activators of ClpP; ATP-dependent Clp protease proteolytic subunit (Bacillus subtilis (strain 168)), P80244; purified B. subtilis ClpP, FRET peptide cleavage, 20 min; Potency, µM (top dose mostly 57.5 µM), for inactives: top-dose activity change, negative = active; 340,000 compounds, 1.9% hits; AID 651965, 2013; active = well fitted falling curve with a large enough effect; inconclusive = small, poorly fitted or top-dose-only effect; inactive = no such curve, though single readings can be large or run the other way; also: potency is read from the fitted curve at half-maximal effect; the source files actives as falling curves though it sought activators and does not explain the sign; nearly all actives have a fitted effect of over 65% in size
Target sequence (P80244 whole entry, looked up): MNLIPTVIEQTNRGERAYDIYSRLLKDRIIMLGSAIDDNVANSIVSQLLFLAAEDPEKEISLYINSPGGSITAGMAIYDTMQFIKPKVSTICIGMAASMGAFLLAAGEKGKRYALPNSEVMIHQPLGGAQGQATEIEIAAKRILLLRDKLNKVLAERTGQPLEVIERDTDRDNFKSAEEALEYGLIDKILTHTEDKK
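Buffer: 100 mM Tris/HCl pH8, 100 mM KCl, 0.05% low protease BSA, 2.5% glycerol, 0.01% Tween-20. ClpP 10 microg/mL final; 20 min RT; delta FRET normalized to ADEP and DMSO controls.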
DRD3 agonist: qHTS of D3 Dopamine Receptor Agonist: qHTS. max activation, %. 410,000 compounds, 0.58% hits. D(3) dopamine receptor (Homo sapiens), P35462. AID 652048, 2013. D3R DiscoveRx beta-arrestin cells, luminescence, 90 min; in the data active = max activation above about 30%; also: 0% is about no effect
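Agonist-mode cell screen: cells plated at 1500/well and incubated overnight at 37 °C, then exposed to library compounds for 90 min at 37 °C. Detection reagent was added for 30–60 min at room temperature, and luminescence was read.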
GLP-1R inv ag: qHTS of GLP-1 Receptor Inverse Agonists (Inhibition Mode); Glucagon-like peptide 1 receptor (Homo sapiens), P43220; HEK293 GLP-1R CRE-luciferase, luminescence, 24 h; GLP-1R form is constitutively active; Potency, µM (highest dose often 38.3 µM), without a hit: at the highest dose activity change, negative = inhibition, actives largely listed as inhibitors; 410,000 compounds, 1.6% hits; also: potency is read from the fitted curve at half-maximal effect; % is scaled to controls: 0 for no effect and ±100 for the full control effect; nearly all actives have a fitted effect of over 55% in size
Target sequence (P43220 whole entry, looked up): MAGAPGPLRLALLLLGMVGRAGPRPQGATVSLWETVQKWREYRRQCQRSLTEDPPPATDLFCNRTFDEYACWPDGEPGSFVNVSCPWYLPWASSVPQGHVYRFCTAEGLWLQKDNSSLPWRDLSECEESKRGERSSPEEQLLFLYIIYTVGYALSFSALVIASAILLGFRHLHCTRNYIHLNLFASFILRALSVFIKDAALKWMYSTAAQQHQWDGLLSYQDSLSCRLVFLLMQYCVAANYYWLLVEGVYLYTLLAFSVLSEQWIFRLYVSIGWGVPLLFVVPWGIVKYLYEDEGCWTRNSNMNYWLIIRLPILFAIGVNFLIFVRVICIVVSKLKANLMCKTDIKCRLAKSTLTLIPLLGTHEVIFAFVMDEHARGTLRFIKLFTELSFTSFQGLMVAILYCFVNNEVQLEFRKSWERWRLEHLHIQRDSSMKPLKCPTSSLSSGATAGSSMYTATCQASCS
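HEK293 cells stably co-expressing a cAMP-responsive luciferase reporter and constitutively active GLP-1R were seeded, incubated 12 h, then exposed to compounds for 24 h at 37 C. Luminescence was read 12 min after detection reagent; inverse agonists lower signal.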
GLP1R ag: qHTS of GLP-1 Receptor Agonists | Glucagon-like peptide 1 receptor (Homo sapiens), P43220 | HEK293 GLP-1R CRE-luciferase, luminescence, 4-6 h; cells express a hypersensitive GLP-1R form | Potency, µM (doses to about 45.6 µM), inactives show at the top dose activation, usual class: activators | 380,000 compounds, 0.007% hits; also: potency is read from the fitted curve at half-maximal effect; % of control where 0% means no effect
GLP1R cytotox: qHTS of GLP-1 Receptor Inverse Agonists: Cytotox Screen; 410,000 compounds, 0.13% hits; AID 624418, 2012; HEK293 cAMP-luciferase reporter cells, luminescence, 24 h; Potency, µM (top dose mostly 38.3 µM), for inactives: at the top dose activity change, negative = inhibition, most hits filed as inhibitors;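 also: loss of luciferase light is scored as toxicity; potency is read from the fitted curve at half-maximal effect; % is scaled to controls: 0 for no effect and ±100 for the full control effect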
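A 23 nL compound transfer followed 12 hours of cell culture at 37 deg C; exposure then lasted 24 hr. Luciferase assay detection reagent was dispensed and plates read for luminescence after a 12 min room-temperature wait.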
D3 antag: qHTS of D3 Dopamine Receptor Antagonist: qHTS; D(3) dopamine receptor (Homo sapiens), P35462; D3R cells, DiscoveRx beta-arrestin luminescence, antagonist mode; stronger effect = lower value; max response, negative = inhibition, %; 360,000 compounds, 2.5% hits; in the data active = max response below about -50%; inconclusive = no clear call, values can overlap the other calls; also: % is scaled to controls: 0 for no effect and ±100 for the full control effect
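Cells expressing the human receptor were seeded at 1500 cells/well, incubated overnight at 37 degrees C in 5% CO2, then exposed to library compounds with dopamine controls for 90 minutes at 37 degrees C before luminescent detection.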
An asterisk follows results filed as active; ? = inconclusive; . = no result given. Unless noted, calls follow the shape of the dose curve; as a rule, active = well fitted curve in the direction sought with a large enough effect; inconclusive = small, poorly fitted or top-dose-only effect, or another doubt; inactive = no such curve, though single readings can be large; an effect the other way counts as inactive or inconclusive.

SMILES | ClpP mod | DRD3 agonist | GLP-1R inv ag | GLP1R ag | GLP1R cytotox | D3 antag
CC(C)Cc1cc(CN2CCCC(CO)(Cc3cccc(Cl)c3)C2)[nH]n1 (stereo unspecified) | 2.6% | -20.4 | ? | 4.6% | -21.4% | -67.0*
C(=C\c1nc2ccccc2nc1/C=C/c1ccc2c(c1)OCO2)/c1ccc2c(c1)OCO2 | 0.1% | . | . | . | . | .
COc1ccc(OC)c(CNC(=O)c2ccc3nc(C(C)C)oc3c2)c1 | 31.6µM* | -4.3 | -14.6% | . | 0.7% | .
FC(F)(F)c1cccc(NC(=S)N(CCCN2CCCC2)Cc2cccn2Cc2ccc(Cl)cc2)c1 | . | -19.5 | 6.31µM* | 2.7% | -92.6% | ?
O=Cc1s/c(=N\S(=O)(=O)c2ccccc2)n(CCCCl)c1Cl | -1.0% | -23.7 | 2.82µM* | -5.5% | ? | -119.7*
CCN(C(=O)CSc1nc(-c2ccc(C(C)C)cc2)no1)c1cccc(C)c1 | -2.1% | 0.7 | ? | . | -4.1% | .
CCOC(=O)c1cccc(NC(=O)CC2C(=O)N(c3ccc(Cl)cc3)C(=O)N2C2CCCC2)c1 (stereo unspecified) | -3.4% | 4.7 | 12.6µM* | . | -29.5% | .
O=C(O)c1cc2c(ccc3ccccc32)o1 | 28.2µM* | 0.5 | 8.4% | -1.2% | 4.0% | -3.1
COc1cc2c(cc1OC)CN(Cc1ccccc1)CC2 | . | -26.7 | -37.0% | -10.9% | -13.5% | -23.8
Cn1cc(CN2CCCC(C(=O)c3cc(F)ccc3F)C2)c2ccccc21 (stereo unspecified) | . | -21.5 | ? | 11.2% | -29.7% | -63.6*
CCCCCC(C)n1[nH]c(=O)cc1N (stereo unspecified) | -0.9% | 4.1 | 0.5% | 7.0% | 4.6% | -109.4*
CCOc1cc(C(=S)N2CCOCC2)ccc1OC(=O)/C=C/c1ccc(OC)c(OC)c1 | 25.1µM* | -1.4 | -10.7% | 0.7% | 8.6% | 3.6
Cc1cccc(N2CCN(C(=O)/C=C/c3cccs3)CC2)c1C | -0.9% | 43.2* | ? | -0.3% | -1.1% | 2.9
Cc1ccc(C(=O)N2CCN(CCNC(=O)C(=O)NC(C)C)CC2)cc1 | . | -12.2 | -2.7% | -1.3% | 9.0% | -21.1
NC(=O)C1CCN(C(=O)Cn2c(-c3cccs3)cc3ccccc32)CC1 | 31.6µM* | -5.1 | 15.5% | . | 10.1% | .
Cc1ccc(S(=O)(=O)c2c(Nc3ccccc3)sc(C(=O)c3ccc4c(c3)OCO4)c2N)cc1 | -11.6% | -12.6 | ? | -0.4% | -2.8% | .
Cn1c(CC(=O)NCCO)c(Sc2ccccc2)c2ccccc21 | -0.3% | -3.9 | ? | 1.9% | 8.8% | -2.7
Cc1cccc(COC[C@H](Cc2ccccc2)N2CCN(C(=O)c3cc(Cl)cc(Cl)c3)CCC2=O)c1 | -5.6% | -0.2 | 11.2µM* | -2.4% | ? | 3.1
C=C(C)CNC(=S)N/N=C/c1ccco1 | . | -10.9 | 4.47µM* | 8.4% | ? | 8.2
CN(CCOc1ccccc1)CCOc1ccccc1 | . | -13.6 | -20.8% | 12.5% | -3.0% | -87.4*
Cc1ccccc1C(=O)NNC1=NCCC1 | -1.0% | 0.1 | 3.9% | -14.9% | -9.2% | -11.6
Cc1cc(C)cc(N(C(=O)c2nsc(Cl)c2Cl)C(C(=O)NC2CCCC2)c2ccc(O)cc2)c1 (stereo unspecified) | 1.9% | -19.6 | 3.98µM* | -13.7% | ? | -11.5
O=C(CSc1nc(Nc2ccccc2)nc(N2CCOCC2)n1)Nc1cccc([N+](=O)[O-])c1 | 1.7% | -1.4 | 11.2µM* | 6.5% | 1.9% | -14.6
CCOC(=O)C1=C(C)NC(C)=C(C(=O)OCC)C1C(=O)O | 0.4% | 6.7 | 0.0% | 0.9% | -8.7% | 13.4
CSc1ccc(CN2CCC(C)(Oc3cccc(C#N)c3)C2)cc1 (stereo unspecified) | -2.4% | -6.1 | -9.1% | 6.2% | -5.9% | ?
SMILES | ClpP mod | DRD3 agonist | GLP-1R inv ag | GLP1R ag | GLP1R cytotox | D3 antag
Cc1oc(-c2ccccc2Cl)nc1CSc1nc2ncccc2[nH]1 | 2.8% | 8.1 | 5.4% | . | -3.8% | .
CCc1nnc(NC(=O)[C@@H]2CCCN2C(=O)c2cccs2)s1 | -0.1% | . | . | . | . | .
N#C/C(=C/c1ccncc1)c1nc2ccccc2c(=O)[nH]1 | . | -11.0 | 38.3% | 1.2% | 25.3% | -21.6
CCC(C(=O)OCC(=O)Nc1cc(C)ccc1OC)c1ccccc1 (stereo unspecified) | . | -10.8 | 10µM* | 21.6% | -7.6% | 0.0
COc1ccc(/C=C/C(=O)C2(O)CCCCC2)cc1 | . | -3.8 | 10µM* | 5.7% | ? | -17.3
CNc1oc(-c2ccc(Cl)cc2)nc1P(=O)(c1ccccc1)c1ccccc1 | 28.2µM* | 11.8 | ? | 1.7% | -19.6% | -6.7
C[C@@]12C(=O)N(CCO)CC(=O)N1[C@H](/C=C/c1ccccc1)[C@@H]1C(=O)N(c3ccccc3)C(=O)[C@@H]12 | 0.1% | -4.4 | 4.0% | -4.2% | 20.6% | -59.4*
CO/N=C/NC(=O)N1OC[C@@H]2COc3ccc4ccccc4c3[C@@H]21 | -4.2% | 1.7 | -8.4% | -2.1% | 36.0% | -14.9
C/C1=C2N=C(/C=C3N=C(/C(C)=C4\[N-]C(C(CC(N)=O)C4(C)CCC(=O)NCC(C)OP(=O)([O-])OC4C(CO)OC(n5cnc6cc(C)c(C)cc65)C4O)C4(C)N=C1C(CCC(N)=O)C4(C)CC(N)=O)C(CCC(N)=O)C\3(C)C)C(CCC(N)=O)C/2(C)CC(N)=O.[CH3-].[Co+3] (stereo unspecified) | . | -6.4 | . | . | . | .
COc1ccc2nc(N(CCN(C)C)C(=O)/C=C/c3cccs3)sc2c1 | 1.1% | -12.5 | ? | 2.5% | -8.4% | -1.0
CCn1c(-c2csc(-c3ccc(Cl)cc3)n2)n[nH]c1=S | -3.3% | -8.0 | 5.5% | -14.6% | 4.8% | 1.0
CCCC(=O)OC1=CN(Cc2ccccc2)S(=O)(=O)c2ccccc21 | -2.4% | -0.2 | -32.7% | . | 4.9% | .
O=C(N/N=C/c1ccc(O)cc1O)c1ccncc1 | 0.6% | 41.6* | ? | -0.6% | 3.3% | 29.3
Cc1cccc(NC(=S)NNC(=O)c2ccc3c(c2)OCO3)c1 | 13.1% | -12.9 | 24.8% | 20.6% | 0.8% | -59.1*
O=C(OCc1ccc(C(=O)c2ccccc2)cc1)c1cccc(-c2nnc(-c3ccccc3)o2)c1 | -1.5% | -5.6 | 8.4% | -6.1% | 6.5% | -19.1
CCN(C(=O)c1cn(C)c(=O)c2cc(OC)c(OC)cc12)c1cc(C)ccc1C | -4.5% | 5.4 | 13.4% | -0.5% | -10.3% | 11.9
COc1ccccc1C(=O)Oc1ccc(C(C)(C)C)cc1 | 1.2% | -8.4 | ? | 22.3% | 4.2% | 5.5
COc1ccc(F)cc1S(=O)(=O)N1CCC(C(N)=O)CC1 | -3.4% | 0.9 | 13.6% | 1.1% | -11.6% | 7.6
COc1ccccc1NC(=O)CCn1nc(-c2ccccc2OC)c2c(C)cc(C)nc21 | ? | -3.8 | ? | -2.2% | 2.1% | .
Cc1ccc(-n2nc(C)c3c2OC(N)=C(C#N)C3c2ccccc2F)cc1 (stereo unspecified) | -2.8% | 1.2 | -23.9% | 0.3% | -2.9% | -52.0*
